The source made the active and inactive calls. Rule for the calls: active = hit-call score of the fitted dose curve at least 0.9, where 1 is the maximum; inactive = score below 0.9.
Columns and labels:
[1] = read-out: Interleukin-1 alpha (IL1a), IL1A (gene 3552); assay: BSK_KF3CT_IL1a: BioMAP Diversity Plus: KF3CT Assay for Interleukin-1 alpha (IL1a) Biomarker Activity (AID 2283070); conditions: primary human keratinocytes with fibroblasts; actives raise or lower the signal
Summary of the method: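 Readout is IL-1a level by ELISA, compared bidirectionally with DMSO as baseline. Cells: human keratinocytes co-cultured with foreskin fibroblasts, harvested 24 h post-dose.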

[2] = read-out: TIMP metallopeptidase inhibitor 2 (TIMP2), TIMP2 (gene 7077); assay: BSK_KF3CT_TIMP2: BioMAP Diversity Plus: KF3CT Assay for TIMP metallopeptidase inhibitor 2 (TIMP2) Biomarker Activity (AID 2283071); conditions: primary human keratinocytes with fibroblasts; actives raise or lower the signal
Summary of the method: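 TIMP-2 measured by ELISA at 24 h in human keratinocyte/fibroblast primary co-cultures exposed to chemicals. Both increases and decreases were fitted against DMSO. Parallel cultures were stained with SRB for total protein as an overt-cytotoxicity check.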

[3] = read-out: Transforming growth factor beta 1 (TGFb1), TGFB1 (gene 7040); assay: BSK_KF3CT_TGFb1: BioMAP Diversity Plus: KF3CT Assay for Transforming growth factor beta 1 (TGFb1) Biomarker Activity (AID 2283072); conditions: primary human keratinocytes with fibroblasts; actives raise or lower the signal
Summary of the method: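 ELISA quantifies TGF-b1 at 24 h post-dose in a primary human skin co-culture of keratinocytes and fibroblasts, with gain or loss judged against DMSO. Parallel SRB total-protein staining flags overt cytotoxicity.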

[4] = read-out: C-C motif chemokine 2 (Homo sapiens) (UniProt P13500); assay: BSK_KF3CT_MCP1: BioMAP Diversity Plus: KF3CT Assay for Monocyte Chemoattractant Protein 1 (MCP1/CCL2) Biomarker Activity (AID 2283073); conditions: primary human keratinocytes with fibroblasts; actives raise or lower the signal
Summary of the method: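 Human keratinocyte–foreskin fibroblast co-culture; MCP-1 measured by ELISA 24 h after dosing. Bidirectional fit vs DMSO; cytotoxicity tracked by SRB total protein in parallel cultures.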

[5] = read-out: Matrix Metallopeptidase 9 (MMP9), MMP9 (gene 4318); assay: BSK_KF3CT_MMP9: BioMAP Diversity Plus: KF3CT Assay for Matrix Metallopeptidase 9 (MMP9) Biomarker Activity (AID 2283074); conditions: primary human keratinocytes with fibroblasts; actives raise or lower the signal
Summary of the method: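 Values come from bidirectional fitting relative to DMSO of MMP-9 levels, which were measured by ELISA. Measurements were taken 24 h after chemical dosing of a keratinocyte and foreskin fibroblast co-culture.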

[6] = read-out: urokinase plasminogen activator (uPA), PLAU (gene 5328); assay: BSK_KF3CT_uPA: BioMAP Diversity Plus: KF3CT Assay for urokinase plasminogen activator (uPA) Biomarker Activity (AID 2283075); conditions: primary human keratinocytes with fibroblasts; actives raise or lower the signal
Summary of the method: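 Values derive from bidirectional fitting against DMSO controls. Keratinocyte/foreskin fibroblast co-cultures received chemical; 24 h later uPA was detected by ELISA, with SRB total-protein staining in parallel wells for overt cytotoxicity.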

CD40, CD40 (gene 958) [7] = assay: BSK_LPS_CD40: BioMAP Diversity Plus: LPS Assay for CD40 Biomarker Activity (AID 2283076); conditions: primary human HUVEC with PBMC; actives raise or lower the signal
Summary of the method: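 HUVEC plus PBMC co-culture stimulated with LPS; CD40 quantified by ELISA 24 h after compound dosing. Fitting was bidirectional relative to DMSO. SRB staining of parallel cultures flagged overt cytotoxicity.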

[8] = read-out: E-selectin (Homo sapiens) (UniProt P16581); assay: BSK_LPS_Eselectin: BioMAP Diversity Plus: LPS Assay for Eselectin Biomarker Activity (AID 2283077); conditions: primary human HUVEC with PBMC; actives raise or lower the signal
Summary of the method: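 Human umbilical vein endothelial cells co-cultured with PBMC under LPS stimulation; cell-surface E-selectin measured by ELISA 24 h after dosing. Change in either direction versus DMSO, with SRB total-protein staining in parallel cultures for cytotoxicity.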

[9] = read-out: Interleukin-8 (IL8), CXCL8 (gene 3576); assay: BSK_LPS_IL8: BioMAP Diversity Plus: LPS Assay for Interleukin-8 (IL8) Biomarker Activity (AID 2283078); conditions: primary human HUVEC with PBMC; actives raise or lower the signal
Summary of the method: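 Human umbilical vein endothelial cells co-cultured with PBMC, LPS-stimulated, exposed to compound for 24 h. IL-8 quantified by ELISA; fitted in both directions against DMSO, with SRB total-protein staining of parallel cultures for cytotoxicity.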

[10] = BSK_LPS_SRB: Viability Assessment in the BioMAP Diversity Plus: LPS Assay (AID 2283079); conditions: primary human HUVEC with PBMC;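 note: total protein by sulforhodamine B absorbance as a cytotoxicity measure; measured one day after compound addition; fitted in both directions against DMSO so loss or gain of signal counts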
Summary of the method: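 Co-culture of human umbilical vein endothelial cells and PBMC, read 24 h after dosing. Total protein by 0.1% SRB staining after 10% TCA fixation, absorbance at 560 nm; bidirectional fit against DMSO.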

[11] = read-out: Interleukin-1 alpha (IL1a), IL1A (gene 3552); assay: BSK_LPS_IL1a: BioMAP Diversity Plus: LPS Assay for Interleukin-1 alpha (IL1a) Biomarker Activity (AID 2283080); conditions: primary human HUVEC with PBMC; actives raise or lower the signal
Summary of the method: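 Human umbilical vein endothelial cells co-cultured with PBMC and stimulated with LPS; IL-1a measured by ELISA 24 h after dosing. Bidirectional fitting against DMSO; cytotoxicity checked by SRB staining in parallel cultures.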

[12] = read-out: Monocyte Chemoattractant Protein-1 (MCP1), CCL2 (gene 6347); assay: BSK_LPS_MCP1: BioMAP Diversity Plus: LPS Assay for Monocyte Chemoattractant Protein-1 (MCP1) Biomarker Activity (AID 2283081); conditions: primary human HUVEC with PBMC; actives raise or lower the signal
Summary of the method: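 Human umbilical vein endothelial cells co-cultured with PBMC, LPS-stimulated; secreted MCP-1 measured by ELISA 24 h after compound addition. Bidirectional curve fitting against DMSO baseline; SRB total-protein staining in parallel cultures for cytotoxicity.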

[13] = BSK_LPS_PGE2: BioMAP Diversity Plus: LPS Assay for Prostaglandin E2 (PGE2) Biomarker Activity (AID 2283082); conditions: primary human HUVEC with PBMC; actives raise or lower the signal;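 note: secreted prostaglandin E2 measured by ELISA in LPS-stimulated co-culture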
Summary of the method: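 PGE2 release measured by ELISA in an LPS-activated co-culture of human umbilical vein endothelial cells and peripheral blood mononuclear cells, read at 24 h post-dosing. DMSO served as baseline for bidirectional curve fitting.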

[14] = read-out: Macrophage colony-stimulating factor (MCSF), CSF1 (gene 1435); assay: BSK_LPS_MCSF: BioMAP Diversity Plus: LPS Assay for Macrophage colony-stimulating factor (MCSF) Biomarker Activity (AID 2283083); conditions: primary human HUVEC with PBMC; actives raise or lower the signal
Summary of the method: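 HUVEC–PBMC co-culture, M-CSF measured by ELISA 24 h after chemical dosing. Fitted in both directions relative to DMSO as negative control; overt cytotoxicity assessed by SRB total-protein staining in parallel cultures.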

[15] = read-out: Tumor necrosis factor (Homo sapiens) (UniProt P01375); assay: BSK_LPS_TNFa: BioMAP Diversity Plus: LPS Assay for Tumour Necrosis Factor alpha (TNFa) Biomarker Activity (AID 2283085); conditions: primary human HUVEC with PBMC; actives raise or lower the signal
Summary of the method: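 TNFa was quantified by ELISA in LPS-activated co-cultures of human endothelial cells and PBMC, 24 h post-dosing. Both increases and decreases versus DMSO were fitted.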

[16] = read-out: Vascular cell adhesion molecule 1 (VCAM1), VCAM1 (gene 7412); assay: BSK_LPS_VCAM1: BioMAP Diversity Plus: LPS Assay for Vascular cell adhesion molecule 1 (VCAM1) Biomarker Activity (AID 2283086); conditions: primary human HUVEC with PBMC; actives raise or lower the signal
Summary of the method: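 VCAM-1 quantified by ELISA in an LPS-activated co-culture of human endothelial cells and peripheral blood mononuclear cells, read 24 h post-treatment. Fitted in both directions versus DMSO; parallel SRB staining flags overt cytotoxicity.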

CD38, CD38 (gene 952) = assay: BSK_SAg_CD38: BioMAP Diversity Plus: SAg Assay for CD38 Biomarker Activity (AID 2283087); conditions: primary human HUVEC with PBMC; actives raise or lower the signal
Summary of the method: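 CD38 quantified by ELISA (fluorescence) in a superantigen-activated endothelial cell–PBMC co-culture at 24 h post-dose. Activity fitted in both directions relative to DMSO; parallel SRB and Alamar Blue cytotoxicity read-outs.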

CD40, CD40 (gene 958) [17] = assay: BSK_SAg_CD40: BioMAP Diversity Plus: SAg Assay for CD40 Biomarker Activity (AID 2283088); conditions: primary human HUVEC with PBMC; actives raise or lower the signal
Summary of the method: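 HUVEC plus PBMC co-culture, superantigen-activated, with CD40 read by ELISA 24 h after dosing. Curves fitted in both directions against DMSO. Overt cytotoxicity checked by parallel SRB total-protein staining.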

CD69, CD69 (gene 969) = assay: BSK_SAg_CD69: BioMAP Diversity Plus: SAg Assay for CD69 Biomarker Activity (AID 2283089); conditions: primary human HUVEC with PBMC; actives raise or lower the signal
Summary of the method: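 Values derive from bidirectional fitting relative to DMSO vehicle. Cells: umbilical vein endothelium plus peripheral blood mononuclear cells, treated 24 h before fluorescent ELISA for CD69.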

Measured: AC50

Tumor necrosis factor (Homo sapiens), sequence (P01375 whole entry, looked up): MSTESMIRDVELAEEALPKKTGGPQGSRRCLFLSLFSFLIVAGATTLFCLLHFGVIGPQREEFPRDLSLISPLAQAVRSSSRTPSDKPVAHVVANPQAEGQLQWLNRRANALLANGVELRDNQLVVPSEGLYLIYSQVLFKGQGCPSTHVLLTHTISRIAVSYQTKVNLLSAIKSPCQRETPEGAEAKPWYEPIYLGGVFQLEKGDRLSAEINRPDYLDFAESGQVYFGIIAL
E-selectin (Homo sapiens), sequence (P16581 whole entry, looked up): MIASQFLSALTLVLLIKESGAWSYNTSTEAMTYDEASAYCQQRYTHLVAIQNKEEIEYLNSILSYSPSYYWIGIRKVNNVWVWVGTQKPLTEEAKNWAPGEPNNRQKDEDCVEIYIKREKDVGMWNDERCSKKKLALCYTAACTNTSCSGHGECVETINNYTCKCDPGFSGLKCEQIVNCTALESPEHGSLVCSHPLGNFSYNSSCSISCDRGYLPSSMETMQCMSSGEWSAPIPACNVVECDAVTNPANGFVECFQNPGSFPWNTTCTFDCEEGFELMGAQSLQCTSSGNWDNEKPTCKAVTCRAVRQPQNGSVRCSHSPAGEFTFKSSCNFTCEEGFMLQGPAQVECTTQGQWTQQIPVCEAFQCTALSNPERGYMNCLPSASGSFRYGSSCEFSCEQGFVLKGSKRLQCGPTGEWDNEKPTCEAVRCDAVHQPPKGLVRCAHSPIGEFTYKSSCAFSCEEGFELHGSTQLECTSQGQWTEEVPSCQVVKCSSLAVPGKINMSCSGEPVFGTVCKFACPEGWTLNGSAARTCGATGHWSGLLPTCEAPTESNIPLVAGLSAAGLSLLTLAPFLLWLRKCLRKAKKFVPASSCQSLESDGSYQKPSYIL

CC(COc1ccc(Oc2ccccc2)cc1)Oc1ccccn1 (centres undefined)
active: CD40, CD40 (gene 958) [7] 20 µM | [13] 3.97 µM | [16] 0.843 µM
inactive: all other assays above

— PubChem BioAssay (EPA / NIEHS)
